Assay results published in PubChem BioAssay (Tox21).
Several values for one entry are separate records, joined by “and”; a condition that tells them apart may be missing. Equal values may be shown once. The source holds several records for some structures; these can differ, active in one and inactive in another. Activity calls are given as the source filed them. Where a call stands in place of a potency, no number is given. The call rests on the fitted dose curve; in most records, active means well fitted activation curve with a large enough effect in the repeat runs; inconclusive means weak or mixed curves; inactive means flat fitted curve, though single readings scatter.

experiment: A CellTox Green Cytotoxicity Assay to monitor cytotoxicity in HepG2 cells - 0 hour (AID 1224882); conditions: CellTox Green fluorescence; series mostly up to 76.8 µM; further: nearly all actives have a fitted effect of over 35% in size
Description: National Center for Advancing Translational Sciences [NCATS]
NIH Chemical Genomics Center [NCGC]
U.S. Environmental Protection Agency [EPA]
National Institutes of Environmental Health Sciences [NIEHS]
National Toxicology Program [NTP]
Cell-based models are critical for drug discovery. Determining the natural cytotoxic effects resulting from test compounds is an essential research activity. A CellTox Green Cytotoxicity Assay to monitor cytotoxicity in real time of continues cell culture during 40 hours of the compound treatment was used to screen Tox21 10K library compounds in HepG2 cells. CellTox Green Cytotoxicity Assay is a nonlytic, homogeneous, biofluorescent method to measure cytotoxicity in cell culture after experimental manipulation. The assay system uses a proprietary asymmetric cyanine dye that is excluded from viable cells but preferentially stains the dead cell's DNA. […] Viable cells produce no appreciable increases in fluorescence. Therefore, the fluorescence signal produced by the binding interaction with dead cell DNA is proportional to cytotoxicity.
The mixture of HepG2 cell suspension and reagents were dispensed at 600cells/6 ul/well in 1536-well tissue culture treated black solid bottom plates using a Multidrop dispenser. After the assay plates were incubated at a 37 C/5% CO2 incubator for 5 hours, 23 nL of compounds dissolved in DMSO, positive and negative controls was transferred to the assay plate by a pintool work station. The plates were incubated at 37 C for 40 hours. The fluorescence intensity were measured at 0h, 8h, 16h, 24h, 32h and 40h time points using ViewLux plate reader during compound treatment.
Potency means the concentration at half of the fitted maximal effect.

With c1ccc2[nH]ccc2c1 as the compound, how does the Potency read?
Its Potency is “inactive”.

With CCCCC(CC)COC(=O)/C=C/c1ccc(OC)cc1 (stereo not given) as the compound, how does the Potency read?
Its Potency is “inactive”.

For CC1(C)[C@@H]2CC[C@@]1(C)C(=O)C2, which Potency is on record?
The Potency was “inactive”.

With O=C(c1ccccc1)c1ccccc1 as the compound, how does the Potency read?
The Potency was “inactive”.

Which Potency does the source give for NC(=O)NC1NC(=O)NC1=O (stereo not given) here?
Its Potency is “inactive”.

Which Potency does the source give for C[C@]12C=CC(=O)C=C1CC[C@@H]1[C@@H]2[C@@H](O)C[C@@]2(C)[C@H]1CC[C@]2(O)C(=O)CO here?
The Potency was “inactive”.

For CCCC(CCC)C(=O)O, which Potency is on record?
The Potency was “inactive”.

With Nc1ccc(S(=O)(=O)Nc2nccs2)cc1 as the compound, how does the Potency read?
The Potency was “inactive and 43.6 µM (active)”.

With C1N2CN3CN1CN(C2)C3 as the compound, how does the Potency read?
The Potency was “inactive”.

With O=C(O)c1cc(N=Nc2ccc(S(=O)(=O)Nc3ccccn3)cc2)ccc1O as the compound, how does the Potency read?
The Potency was “inactive”.

For COc1ccc2[nH]cc(CCNC(C)=O)c2c1, which Potency is on record?
The Potency was “inactive”.

For Cc1cn([C@H]2C[C@H](N=[N+]=[N-])[C@@H](CO)O2)c(=O)[nH]c1=O, which Potency is on record?
Its Potency is “inactive”.

Which Potency does the source give for OC(Cn1cncn1)(Cn1cncn1)c1ccc(F)cc1F here?
Its Potency is “inactive”.

Which Potency does the source give for CC(O)CO (stereo not given) here?
The Potency was “inactive”.

With N=C(N)c1ccc(OCCCCCOc2ccc(C(=N)N)cc2)cc1 as the compound, how does the Potency read?
The Potency was “inactive”.

For Nc1ccc(C(=O)O)cc1, which Potency is on record?
Its Potency is “inactive”.

Which Potency does the source give for CC(O)C(=O)O (stereo not given) here?
The Potency was “inactive”.

For CCCCCCCCCCCCCCCC(=O)O, which Potency is on record?
The Potency was “inactive”.

Which Potency does the source give for Oc1ccc(/C=C/c2cc(O)cc(O)c2)cc1 here?
The Potency was “inactive”.

Which Potency does the source give for CC(=O)Nc1nnc(S(N)(=O)=O)s1 here?
Its Potency is “inactive”.

Which Potency does the source give for OCCc1ccccc1 here?
The Potency was “inactive”.

Which Potency does the source give for NC(=O)c1ccccc1O here?
Its Potency is “inactive”.

With O=C(O)CCCCC(=O)O as the compound, how does the Potency read?
Its Potency is “inactive”.

For CCCCC1C(=O)N(c2ccccc2)N(c2ccccc2)C1=O, which Potency is on record?
Its Potency is “inactive”.

With CCCN(CCC)S(=O)(=O)c1ccc(C(=O)O)cc1 as the compound, how does the Potency read?
The Potency was “inactive”.

Which Potency does the source give for O=C(O)CS here?
The Potency was “inactive”.

Which Potency does the source give for Cc1ccc(S(=O)(=O)NC(=O)NN2CCCCCC2)cc1 here?
Its Potency is “inactive”.

With Cc1cc(=O)[nH]c(=S)[nH]1 as the compound, how does the Potency read?
Its Potency is “inactive”.

Which Potency does the source give for O=NO here?
Its Potency is “inactive”.

Which Potency does the source give for Cc1ccc(C)c(OCCCC(C)(C)C(=O)O)c1 here?
Its Potency is “inactive”.

Which Potency does the source give for O=C(c1ccccc1)C(O)c1ccccc1 (stereo not given) here?
The Potency was “inactive”.

With O=S(=O)(O)c1ccc2cc(O)ccc2c1 as the compound, how does the Potency read?
Its Potency is “inactive”.

Which Potency does the source give for NNC(=O)c1ccncc1 here?
The Potency was “inactive”.

For CCCNC(=O)NS(=O)(=O)c1ccc(Cl)cc1, which Potency is on record?
The Potency was “inactive”.

For Nc1ccc(O)c(C(=O)O)c1, which Potency is on record?
The Potency was “inactive”.

For O=C1NC(=O)c2ccccc21, which Potency is on record?
Its Potency is “inactive”.

Which Potency does the source give for O=C1CN(/N=C/c2ccc([N+](=O)[O-])o2)C(=O)N1 here?
Its Potency is “inactive”.

With CC(O)CN(CCN(CC(C)O)CC(C)O)CC(C)O (stereo not given) as the compound, how does the Potency read?
The Potency was “inactive”.

With O=C(O)c1[nH]n(-c2ccc(S(=O)(=O)O)cc2)c(=O)c1N=Nc1ccc(S(=O)(=O)O)cc1 as the compound, how does the Potency read?
The Potency was “inactive”.

Which Potency does the source give for CC(=O)NS(=O)(=O)c1ccc(N)cc1 here?
The Potency was “inactive”.
